# ID4 SMM – binds human ID4 protein on microarray; calls only; small molecule microarray, Flag-ID4 binding, fluorescence F/B; 31,000 tested, 1.2% active; call rule not given here;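 further: a binder raises fluorescence above local background on the spot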
# Target sequence (P47928 whole entry, looked up): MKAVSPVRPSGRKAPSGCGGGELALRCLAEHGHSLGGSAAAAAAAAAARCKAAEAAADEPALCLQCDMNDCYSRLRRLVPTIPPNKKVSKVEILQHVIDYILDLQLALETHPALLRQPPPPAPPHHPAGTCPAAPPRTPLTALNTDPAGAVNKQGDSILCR
# mut p53 react – re-activators of the mutant p53 pathway; AID 624151; activation, % at 9.98 µM; 28,000 tested, 1.5% active; SW480 PUMA-promoter luciferase, p53 mutant reactivation; in the data active means activation above about 52%
# STK33 inh – blocks human STK33 kinase activity; Q9BYT3; ADP-Glo luminescence, MBP substrate; inhibition, % at 12.5 µM; 27,000 tested, 0.44% active; AID 2322; in the data active means inhibition above about 20%
# The depositor's hits bear a star; i = inactive; x = not tested or not shown; + = active, no number. In the library only some 2.1% were active in any assay of this set; here they are far more common.
SMILES,ID4 SMM,mut p53 react,STK33 inh
C[C@@H]1CN([C@H](C)CO)C(=O)c2cc(-c3cccc(C(=O)N(C)C)c3)cnc2O[C@H]1CN(C)C,+,x,x
COc1ccc(NC(=O)CSc2nnc(-c3ccco3)n2-c2ccccc2)cc1,i,14.6,-5.2
C[C@H](CO)N1C[C@H](C)[C@H](CN(C)CC2CC2)OCc2cn(nn2)CCCC1=O,i,x,1.7
CC(=O)N[C@@H](Cc1c[nH]c2ccccc12)C(N)=O,i,x,-1.3
Cc1ccc(N2C(=O)/C(=C/C=C/c3ccccc3)SC2=S)cc1,x,x,1.3
COc1cc(-c2oc3cc(O)cc(O)c3c(=O)c2O)ccc1O,i,x,52.5*
COc1cccc(NC(=O)/C=C/c2ccc(Cl)cc2)c1,i,93.6*,x
O=C(CSc1nc(O)cc(=O)n1-c1ccccc1)Nc1cccc2ccccc12,i,-10.5,0.5
Cc1cc(Oc2coc3cc(OCC(=O)Nc4ccccc4F)ccc3c2=O)cc(C)c1Cl,i,-31.1,-1.3
Cc1cc(O)c2c(c1)C(=O)c1cccc(O)c1C2=O,i,x,5.0
CN(CC(=O)Nc1ccccc1-c1ccccc1)S(=O)(=O)c1ccc(Br)cc1,i,-5.6,3.3
CCOc1ccc(-c2nnc(SCC(=O)O)n2-c2ccccc2)cc1,i,-3.8,9.9
CC(=O)N(C)C[C@@H]1Oc2cc(-c3ccccc3C)ccc2S(=O)(=O)N([C@H](C)CO)C[C@@H]1C,+,-12.1,x
COc1ccc(Cl)cc1CN1CCC(CNC(=O)Nc2cccc(Cl)c2)CC1,i,-13.7,-0.8
C[C@H](CO)N1C[C@H](C)[C@H](CN(C)C)Oc2cc(-c3ccncc3)ccc2S1(=O)=O,x,8.5,x
CC(=O)O[C@@H]1CC2C(C)(C)CCC[C@]2(C)C2CC[C@]3(C)C(=CC(=O)O[C@H]3c3ccoc3)[C@@]21C (stereo not given in full),x,x,3.4
CC1(C)CC[C@]2(C(=O)O[C@@H]3O[C@H](CO)[C@@H](O)[C@H](O)[C@H]3O)CC[C@]3(C)C(=CCC4[C@@]5(C)C[C@@H](O)[C@H](O)[C@](C)(CO)C5CC[C@]43C)C2[C@@H]1O (stereo not given in full),i,x,1.9
Cc1c(C(=O)Nc2nnc(SCc3ccccc3F)s2)oc2ccccc12,i,24.3,8.4
CCCCCCCCCC/C=C\CCCCCCCc1cccc(O)c1C(=O)O,x,x,-12.9
NC(=O)[C@@H]1[C@H]2C(=O)O[C@H](c3ccccc3)[C@H](c3ccccc3)N2[C@H](c2ccc(OCCO)cc2)[C@@]12C(=O)Nc1ccc(C#CC3=CCCCC3)cc12,x,x,8.7
C[C@@H]1CN([C@H](C)CO)S(=O)(=O)c2ccc(-c3ccc(C(=O)N(C)C)cc3)cc2O[C@@H]1CN(C)Cc1ccc2c(c1)OCO2,+,-15.0,x
COc1ccc(NC(=O)COc2cc(C)cc(C)c2C)c([N+](=O)[O-])c1,i,-6.9,0.5
CCc1cccc(OCC(=O)Nc2ccc(OC)cc2[N+](=O)[O-])c1,i,91.0*,1.3
COc1ccc(S(=O)(=O)N(CC(=O)O)C2CCCCC2)cc1Cl,i,-0.2,-2.0
COc1cc(-c2nnc(SCC(=O)c3ccc(Cl)cc3)n2C)cc(OC)c1OC,i,-1.7,-2.3
SMILES,ID4 SMM,mut p53 react,STK33 inh
Cc1cc(I)ccc1NC(=O)CN(c1c(C)cccc1C)S(C)(=O)=O,i,-5.5,-2.2
Cc1ccc(C(=O)CSc2nnc(-c3cc(C(C)(C)C)nn3Cc3cccc(C)c3)o2)cc1,x,x,2.3
COc1ccc(NC(=O)COc2ccc(Cl)c(C)c2)c([N+](=O)[O-])c1,i,74.1*,-1.4
Cc1nc(SCC(=O)Nc2ccc(I)cc2)nc2c1CCCC2,i,16.9,-0.7
COc1ccc(NC(=O)COc2cc(C)c(Br)cc2C)c([N+](=O)[O-])c1,i,2.6,0.5
O=C(COc1ccc(C(=O)Nc2cccc(C(F)(F)F)c2)cc1)Nc1ccccc1F,i,-4.9,1.9
Cc1sc2ncnc(SCC(=O)NCC3CCCO3)c2c1-c1ccc(Cl)cc1 (stereo not given),i,10.8,-2.0
C[C@@H]1CN([C@@H](C)CO)C(=O)c2cc(NC(=O)Nc3ccc4c(c3)OCO4)ccc2O[C@H]1CN(C)Cc1ccncc1,+,-2.0,x
COc1cc(O)c2c(c1)O[C@@H](c1ccccc1)CC2=O,x,x,0.2
CC(=O)Nc1ccc(NC(=O)CNS(=O)(=O)c2c(C)cc(C)cc2C)cc1,+,7.6,-5.8
CCCC(=O)N(CCc1c[nH]c2ccccc12)[C@@H]1CC(C(=O)NCCO)=C[C@H](Oc2c(I)cc(CO)cc2OC)[C@H]1O,+,x,x
Cc1cc([N+](=O)[O-])ccc1NC(=O)CSc1nnc(-c2ccccc2)o1,i,66.9*,3.9
CC(C)Oc1ccc2c(=O)cc(-c3ccccc3)oc2c1,x,21.9,0.6
COc1cc(C)c(Br)cc1S(=O)(=O)NCC1CCCO1 (stereo not given),i,16.9,0.7
Cc1cc(C)c(NC(=O)CSc2nnc(-c3ccc(Br)cc3)o2)c(C)c1,i,0.6,1.8
O=c1c(O[C@@H]2OC[C@H](O)[C@H](O)[C@H]2O)c(-c2ccc(O)c(O)c2)oc2cc(O)cc(O)c12,x,3.1,7.6
COc1ccc(C(=O)CCC(=O)Nc2ccc(C(=O)O)cc2)c(OC)c1,i,-5.6,-2.5
